Experimental data: PubChem BioAssay AID1159580 (chemical genetic matrix, 2015)
The campaign covered roughly 5,500 compounds. About 2,000 (36%) were called active. About 18% were inconclusive and are not listed. No stated cut-off is given here; in the data, active means normalized growth mostly below about 0.91 (no sharp cut-off); inconclusive means no clear call, values can overlap the other calls; inactive means mostly above about 0.92. This is one part of the list.

Assay: chemical genetic growth profiling, strain panel (AID 1159580);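 further: tested at 20 µM; growth read once vehicle control cultures reached saturation at 30 °C; 1 = growth at the plate median or of vehicle wells; lower values mean less growth of the strain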
Conditions: S. cerevisiae deletion strains, growth OD

Measured: normalized growth

CC[C@H](C)C(=O)O[C@H]1CCC=C2C=C[C@H](C)C(CCC3C[C@@H](O)CC(=O)O3)[C@H]21 (stereo partly drawn)
active: locus YAL021C, strain ccr4, active compounds read low 0.894 | locus YDR137W, strain rgp1, active compounds read low 1.39 [resistant] | locus YKL009W, strain mrt4, active compounds read low 0.864 | locus YLR262C, strain YPT6 (second series), active compounds read low 1.22 [resistant]
inactive: locus YAL026C, strain drs2, active compounds read low 1.02 | locus YAL030W, strain snc1, active compounds read low 0.997 | locus YBL061C, strain skt5, active compounds read low 1.01 | locus YBR009C, strain hhf1, active compounds read low 1 | locus YBR021W, strain FUR4, active compounds read low 0.958 | locus YBR023C, strain chs3, active compounds read low 1.01 | locus YBR171W, strain sec66, active compounds read low 1.02 | locus YBR229C, strain ROT2, active compounds read low 0.983 | locus YBR231C, strain swc5, active compounds read low 0.95 | locus YBR279W, strain paf1, active compounds read low 1 | locus YCL011C, strain gbp2, active compounds read low 1.01 | locus YCL016C, strain dcc1, active compounds read low 0.997 | locus YCL029C, strain bik1, active compounds read low 0.969 | locus YCL061C, strain MRC1, active compounds read low 1 | locus YCL069W, strain vba3, active compounds read low 1 | locus YCR088W, strain abp1, active compounds read low 1.01 | locus YDL005C, strain med2, active compounds read low 0.988 | locus YDL035C, strain GPR1, active compounds read low 0.981 | locus YDL040C, strain nat1, active compounds read low 1 | locus YDL074C, strain BRE1, active compounds read low 0.957 | locus YDL101C, strain DUN1, active compounds read low 0.989 | locus YDL134C, strain PPH21, active compounds read low 1.01 | locus YDL185W, strain tfp1, active compounds read low 0.978 | locus YDL192W, strain arf1, active compounds read low 0.972 | locus YDR001C, strain nth1, active compounds read low 1 | locus YDR069C, strain doa4, active compounds read low 1.01 | locus YDR101C, strain arx1, active compounds read low 0.974 | locus YDR150W, strain NUM1, active compounds read low 0.997 | locus YDR159W, strain sac3, active compounds read low 1.04 | locus YDR162C, strain NBP2, active compounds read low 0.987 | locus YDR195W, strain ref2 1 | locus YDR297W, strain sur2, active compounds read low 1 | locus YDR318W, strain mcm21, active compounds read low 0.992 | locus YDR334W, strain swr1, active compounds read low 0.997 | locus YDR335W, strain msn5, active compounds read low 0.999 | locus YDR388W, active compounds read low 0.981 | locus YDR392W, strain spt3, active compounds read low 0.989 | locus YDR502C, strain sam2, active compounds read low 1.02 | locus YEL003W, strain gim4, active compounds read low 1.02 | locus YEL037C, strain rad23, active compounds read low 1 | locus YEL061C, strain CIN8 (second series), active compounds read low 0.999 | locus YEL061C, strain CIN8, active compounds read low 0.99 | locus YER015W, strain faa2, active compounds read low 1.01 | locus YER016W, strain bim1, active compounds read low 0.999 | locus YER110C, active compounds read low 0.968 | locus YER111C, strain swi4, active compounds read low 0.995 | locus YER155C, strain BEM2 (second series), active compounds read low 1.02 | locus YER155C, strain BEM2, active compounds read low 0.967 | locus YER167W, strain BCK2, active compounds read low 0.99 | locus YFR010W, strain ubp6, active compounds read low 1.03 | locus YGL078C, strain dbp3, active compounds read low 0.971 | locus YGL086W, strain mad1, active compounds read low 0.956 | locus YGL167C, strain pmr1, active compounds read low 0.996 | locus YGL173C, strain kem1, active compounds read low 1.01 | locus YGL227W, strain vid30, active compounds read low 1 | locus YGL240W, strain doc1, active compounds read low 1.02 | locus YGL248W, strain PDE1, active compounds read low 0.998 | locus YGL253W, strain hxk2, active compounds read low 1.01 | locus YGR135W, strain pre9, active compounds read low 1 | locus YGR252W, strain gcn5, active compounds read low 1.03 | locus YHR013C, strain ard1, active compounds read low 0.947 | locus YHR027C, strain rpn1, active compounds read low 1.02 | locus YHR030C, strain SLT2, active compounds read low 0.982 | locus YHR079C, strain IRE1 (second series), active compounds read low 0.98 | locus YHR094C, strain hxt1, active compounds read low 0.981 | locus YHR129C, strain ARP1, active compounds read low 0.987 | locus YHR142W, strain chs7, active compounds read low 1.01 | locus YHR200W, strain rpn10, active compounds read low 0.978 | locus YIL066C, strain RNR3, active compounds read low 0.989 | locus YIL073C, strain SPO22, active compounds read low 0.975 | locus YIL125W, strain kgd1, active compounds read low 0.99 | locus YIR030C, strain dcg1, active compounds read low 0.981 | locus YJL092W, strain hpr5, active compounds read low 1.01 | locus YJL095W, strain BCK1 (second series), active compounds read low 1.01 | locus YJL095W, strain BCK1, active compounds read low 1.03 | locus YJL115W, strain asf1, active compounds read low 1 | locus YJL129C, strain trk1, active compounds read low 1.04 | locus YJL134W, strain LCB3, active compounds read low 0.977 | locus YJL154C, strain vps35, active compounds read low 1 | locus YJL164C, strain tpk1, active compounds read low 1.01 | locus YJL166W, strain qcr8, active compounds read low 1.02 | locus YJL168C, strain set2, active compounds read low 0.975 | locus YJL187C, strain SWE1 (second series), active compounds read low 0.994 | locus YJL187C, strain SWE1, active compounds read low 1 | locus YJR043C, strain POL32, active compounds read low 0.978 | locus YKL068W, active compounds read low 0.987 | locus YKL085W, strain MDH1 (second series), active compounds read low 0.966 | locus YKL085W, strain MDH1, active compounds read low 0.966 | locus YKL160W, strain elf1, active compounds read low 1.01 | locus YKL190W, strain CNB1, active compounds read low 0.993 | locus YKR001C, strain vps1, active compounds read low 0.973 | locus YKR026C, strain gcn3, active compounds read low 0.981 | locus YKR091W, strain srl3, active compounds read low 1 | locus YLL001W, strain dnm1, active compounds read low 1.01 | locus YLL026W, active compounds read low 1.01 | locus YLL041C, strain sdh2, active compounds read low 1 | locus YLR027C, strain aat2, active compounds read low 1.01 | locus YLR039C, strain RIC1, active compounds read low 1.15 | locus YLR058C, strain SHM2, active compounds read low 0.989 | locus YLR102C, strain apc9, active compounds read low 0.973 | locus YLR221C, strain rsa3, active compounds read low 1.02 | locus YLR258W, strain gsy2, active compounds read low 1.01 | locus YLR262C, strain YPT6, active compounds read low 1.07 | locus YLR268W, strain sec22, active compounds read low 0.954 | locus YLR320W, strain mms22, active compounds read low 1.02 | locus YLR330W, strain CHS5, active compounds read low 0.991 | locus YLR342W, strain FKS1 (second series), active compounds read low 1.03 | locus YLR342W, strain FKS1, active compounds read low 1.01 | locus YLR357W, strain rsc2, active compounds read low 1.01 | locus YLR370C, strain arc18, active compounds read low 1 | locus YLR371W, strain rom2, active compounds read low 0.955 | locus YLR384C, strain iki3, active compounds read low 1.01 | locus YLR418C, strain cdc73, active compounds read low 1 | locus YML016C, strain PPZ1, active compounds read low 0.999 | locus YML032C, strain rad52, active compounds read low 1.03 | locus YML120C, strain ndi1, active compounds read low 1.02 | locus YML124C, strain tub3, active compounds read low 0.983 | locus YMR058W, strain fet3, active compounds read low 1.01 | locus YMR078C, strain ctf18, active compounds read low 0.997 | locus YMR125W, strain sto1, active compounds read low 1.02 | locus YMR129W, active compounds read low 1 | locus YMR205C, strain PFK2, active compounds read low 1.01 | locus YMR223W, strain ubp8, active compounds read low 0.995 | locus YMR231W, strain pep5, active compounds read low 0.996 | locus YMR307W, strain GAS1, active compounds read low 1.07 | locus YNL067W, strain RPL9B, active compounds read low 1 | locus YNL071W, strain lat1, active compounds read low 1 | locus YNL209W, strain ssb2, active compounds read low 1.02 | locus YNL233W, strain BNI4, active compounds read low 1.01 | locus YNL248C, strain rpa49, active compounds read low 1.02 | locus YNL250W, strain rad50, active compounds read low 0.977 | locus YNL271C, strain bni1, active compounds read low 0.977 | locus YNL298W, strain CLA4, active compounds read low 0.968 | locus YNL307C, strain MCK1, active compounds read low 0.978 | locus YNL322C, strain KRE1 (second series), active compounds read low 1.01 | locus YNL322C, strain KRE1, active compounds read low 0.989 | locus YNR049C, strain mso1, active compounds read low 1.01 | locus YNR052C, strain pop2, active compounds read low 0.966 | locus YOL012C, strain htz1 0.865 | locus YOL147C, strain pex11, active compounds read low 0.994 | locus YOR001W, strain rrp6, active compounds read low 1.01 | locus YOR061W, strain CKA2, active compounds read low 0.985 | locus YOR069W, strain VPS5, active compounds read low 0.981 | locus YOR070C, strain gyp1, active compounds read low 1.02 | locus YOR080W, strain dia2, active compounds read low 1 | locus YOR083W, strain WHI5, active compounds read low 1.01 | locus YOR106W, strain vam3, active compounds read low 1.04 | locus YOR136W, strain idh2, active compounds read low 0.977 | locus YOR144C, strain elg1, active compounds read low 0.977 | locus YOR184W, strain ser1, active compounds read low 0.957 | locus YOR265W, strain rbl2, active compounds read low 1 | locus YOR270C, strain vph1, active compounds read low 0.999 | locus YOR290C, strain snf2, active compounds read low 0.991 | locus YOR316C, strain cot1, active compounds read low 0.983 | locus YPL051W, strain arl3, active compounds read low 1.02 | locus YPL078C, strain atp4, active compounds read low 1.01 | locus YPL106C, strain sse1, active compounds read low 1.06 | locus YPL240C, strain hsp82, active compounds read low 1.01 | locus YPL241C, strain CIN2, active compounds read low 0.981 | locus YPR119W, strain clb2, active compounds read low 0.979 | locus YPR141C, strain kar3, active compounds read low 0.963 | locus YPR163C, strain tif3, active compounds read low 0.992 | locus YPR167C, strain met16, active compounds read low 1 | strain wtn01, active compounds read low 0.935
